Source: PubChem BioAssay AID1159580 (chemical genetic matrix, 2015)
Several values for one entry are separate records, joined by “and”; a condition that tells them apart may be missing. Identical values can stand only once. Among all 5,500 compounds or so, about 2,000 (36%) were called active. Not shown: some 18% with an inconclusive outcome. Rule as the data show it: active = normalized growth mostly below about 0.91 (no sharp cut-off); inconclusive = no clear call, values can overlap the other calls; inactive = mostly above about 0.92. Some of the results follow.

Experiment: chemical genetic growth profiling, strain panel (AID 1159580);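 also: tested at 20 µM; growth read once vehicle control cultures reached saturation at 30 °C; 1 = growth at the plate median or of vehicle wells; lower values mean less growth of the strain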
Settings: S. cerevisiae deletion strains, growth OD

Measured: normalized growth

Cc1c(N(C)CS(=O)(=O)O)c(=O)n(-c2ccccc2)n1C
inactive: locus YAL021C, strain ccr4, active compounds read low 1.01 | locus YAL026C, strain drs2, active compounds read low 1.01 | locus YAL030W, strain snc1, active compounds read low 1.01 | locus YBL061C, strain skt5, active compounds read low 1.01 | locus YBR009C, strain hhf1, active compounds read low 1 | locus YBR021W, strain FUR4, active compounds read low 0.991 | locus YBR023C, strain chs3, active compounds read low 1.01 | locus YBR171W, strain sec66, active compounds read low 1.02 | locus YBR229C, strain ROT2, active compounds read low 0.989 | locus YBR231C, strain swc5, active compounds read low 1.02 | locus YBR279W, strain paf1, active compounds read low 1.04 | locus YCL011C, strain gbp2, active compounds read low 1.01 | locus YCL016C, strain dcc1, active compounds read low 1.01 | locus YCL029C, strain bik1, active compounds read low 0.992 | locus YCL061C, strain MRC1, active compounds read low 1.01 | locus YCL069W, strain vba3, active compounds read low 1.01 | locus YCR088W, strain abp1, active compounds read low 1.01 | locus YDL005C, strain med2, active compounds read low 1.01 | locus YDL035C, strain GPR1, active compounds read low 1 | locus YDL040C, strain nat1, active compounds read low 1.01 | locus YDL074C, strain BRE1, active compounds read low 1.06 | locus YDL101C, strain DUN1, active compounds read low 1 | locus YDL134C, strain PPH21, active compounds read low 0.979 | locus YDL185W, strain tfp1, active compounds read low 0.992 | locus YDL192W, strain arf1, active compounds read low 0.982 | locus YDR001C, strain nth1, active compounds read low 1.01 | locus YDR069C, strain doa4, active compounds read low 1.01 | locus YDR101C, strain arx1, active compounds read low 1.03 | locus YDR137W, strain rgp1, active compounds read low 1.01 | locus YDR159W, strain sac3, active compounds read low 1 | locus YDR162C, strain NBP2, active compounds read low 0.987 | locus YDR195W, strain ref2 1.01 | locus YDR297W, strain sur2, active compounds read low 1.01 | locus YDR318W, strain mcm21, active compounds read low 0.976 | locus YDR334W, strain swr1, active compounds read low 1.01 | locus YDR335W, strain msn5, active compounds read low 1.01 | locus YDR388W, active compounds read low 0.982 | locus YDR392W, strain spt3, active compounds read low 1.01 | locus YDR502C, strain sam2, active compounds read low 1 | locus YEL003W, strain gim4, active compounds read low 1.01 | locus YEL037C, strain rad23, active compounds read low 1.01 | locus YEL061C, strain CIN8 (second series), active compounds read low 1.02 | locus YEL061C, strain CIN8, active compounds read low 0.999 | locus YER015W, strain faa2, active compounds read low 1.01 | locus YER016W, strain bim1, active compounds read low 1.01 | locus YER110C, active compounds read low 0.994 | locus YER111C, strain swi4, active compounds read low 1.01 | locus YER155C, strain BEM2 (second series), active compounds read low 1.02 | locus YER155C, strain BEM2, active compounds read low 0.992 | locus YER167W, strain BCK2, active compounds read low 0.979 | locus YFR010W, strain ubp6, active compounds read low 1.02 | locus YGL078C, strain dbp3, active compounds read low 0.985 | locus YGL086W, strain mad1, active compounds read low 0.995 | locus YGL167C, strain pmr1, active compounds read low 1.01 | locus YGL173C, strain kem1, active compounds read low 1.02 | locus YGL227W, strain vid30, active compounds read low 1.01 | locus YGL240W, strain doc1, active compounds read low 1.03 | locus YGL248W, strain PDE1, active compounds read low 0.991 | locus YGL253W, strain hxk2, active compounds read low 1.01 | locus YGR135W, strain pre9, active compounds read low 0.96 | locus YGR252W, strain gcn5, active compounds read low 0.968 | locus YHR013C, strain ard1, active compounds read low 0.999 | locus YHR027C, strain rpn1, active compounds read low 1.01 | locus YHR030C, strain SLT2, active compounds read low 0.984 and 1 | locus YHR079C, strain IRE1 (second series), active compounds read low 0.986 | locus YHR079C, strain IRE1, active compounds read low 0.98 | locus YHR094C, strain hxt1, active compounds read low 0.985 | locus YHR129C, strain ARP1, active compounds read low 0.988 | locus YHR142W, strain chs7, active compounds read low 1.02 | locus YHR200W, strain rpn10, active compounds read low 0.981 | locus YIL066C, strain RNR3, active compounds read low 0.998 | locus YIL073C, strain SPO22, active compounds read low 0.997 | locus YIL125W, strain kgd1, active compounds read low 0.993 | locus YIR030C, strain dcg1, active compounds read low 0.982 | locus YJL092W, strain hpr5, active compounds read low 1.01 | locus YJL095W, strain BCK1 (second series), active compounds read low 1.02 | locus YJL095W, strain BCK1, active compounds read low 1 and 0.996 | locus YJL115W, strain asf1, active compounds read low 1 | locus YJL129C, strain trk1, active compounds read low 1.01 | locus YJL134W, strain LCB3, active compounds read low 0.986 | locus YJL154C, strain vps35, active compounds read low 1.01 | locus YJL164C, strain tpk1, active compounds read low 1.01 | locus YJL166W, strain qcr8, active compounds read low 1.02 | locus YJL168C, strain set2, active compounds read low 0.989 | locus YJL187C, strain SWE1 (second series), active compounds read low 0.997 | locus YJL187C, strain SWE1, active compounds read low 1.01 | locus YJR043C, strain POL32, active compounds read low 1 | locus YJR066W, strain TOR1, active compounds read low 0.946
